TRPM1 prom inh: inhibitors of MITF-driven TRPM1 promoter in melanoma cells | AID 488899 | SK-MEL-5 TRPM1 promoter luciferase, 24 h | inhibition, % at 12.5 µM | 330,000 compounds, 0.83% hits;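 active = mean inhibition across replicates of 60% or more, whatever share of single replicates reaches that level; inconclusive = some that reach 60%, reason not given; inactive = mean inhibition across replicates below 60%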
697 NFkB inh: inhibitors of the PMA/ionomycin-induced NF-kB reporter in 697 B cells; 697 B-cell NF-kB luciferase reporter, 16 h; inhibition, % at 4 µM; 330,000 compounds, 0.33% hits; AID 435022; in the data active = inhibition above about 35%
Shn3 inh set2: reduces Shn3 3'UTR luciferase signal in osteoblasts; Clone20 osteoblast Shn3 3'UTR firefly luciferase, 24 h; 360,000 compounds, 0.52% hits; inhibition, % at 12.5 µM;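 active = mean inhibition of at least 75% with every replicate also reaching 75%; inconclusive = mean inhibition at least 75% but some replicate below; inactive = mean inhibition below 75%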;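 also: 0% = median of neutral control wells and 100% = pilot-screen positive control compound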
Gli-Sufu antag: antagonists of Gli-Sufu signaling | inhibition, % at 5 µM | 340,000 compounds, 0.74% hits | Sufu-KO-LIGHT fibroblasts, Gli luciferase reporter luminescence;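 active = inhibition above about 55%, limit read from the data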;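 also: 0% = DMSO-treated cells and 100% = wells with medium but no cells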
Jurkat NFkB inh: lowers PMA/ionomycin-induced NF-kB signal in Jurkat cells; PMA/ionomycin-induced NF-kB luciferase reporter, luminescence; inhibition, % at 4 µM; 330,000 compounds, 0.53% hits; AID 435003; in the data active = inhibition above about 50%
LMP1 NFkB inh: Epstein-Barr LMP1 NF-kappaB reporter inhibition; LMP1-induced NF-kappaB luciferase reporter cells, luminescence; inhibition, % at 12.5 µM; 350,000 compounds, 0.69% hits; in the data active = inhibition above about 41%; inconclusive = no clear call, values can overlap the other calls;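 also: 0% = neutral control wells and 100% = reference inhibitor control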
Jurkat NFkB conf: lowers PMA/ionomycin-induced NF-kB signal in Jurkat cells; inhibition, % at 4 µM; 2,700 compounds, 27% hits; AID 435020; Jurkat NF-kB luciferase, 16 h; shares compounds with Jurkat NFkB inh;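 active = inhibition reaching about 45% at 4 µM in either replicate, limit read from the data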;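 also: plate controls were PMA/ionomycin stimulated DMSO wells for no effect and unstimulated DMSO wells for full effect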
697 NFkB conf: lowers PMA/ionomycin-induced NF-kB signal in 697 B cells; shares compounds with 697 NFkB inh; 2,000 compounds, 35% hits; 697 B-cell NF-kB luciferase, 16 h; inhibition, % at 4 µM; in the data active = inhibition mostly above about 28%, no sharp cut-off; inactive = mostly below about 22%
Starred values were filed as active, the others as inactive; i = inactive; ? = inconclusive; . = no result given. A selection: hits, their analogues and other compounds. The true share with any hit is near 2.3%.

SMILES	TRPM1 prom inh	697 NFkB inh	Shn3 inh set2	Gli-Sufu antag	Jurkat NFkB inh	LMP1 NFkB inh	Jurkat NFkB conf	697 NFkB conf
O=C(Nc1nc(-c2cc(Cl)sc2Cl)cs1)c1cccs1	-51	-28	-30	5	-19	-66	.	.
CC(C)(C)c1ccc(C(=O)N2CCCCCC2=O)cc1	81*	71*	.	43	54*	39	67*	66*
COc1ccc(CNC(=O)CCCn2nc(C)n3c(cc4sccc43)c2=O)cc1	-13	11	-2	-14	1	4	.	.
O=C(Nc1ccccc1)Nc1ncc([N+](=O)[O-])s1	-5	-260	19	-110	-80	-10	.	-351
COc1cc([N+](=O)[O-])ccc1N/C=C/C(=O)c1cccs1	19	-267	-8	-67	-188	-5	-72	-169
N#Cc1cc2c(nc1SCC(=O)Nc1nccs1)CCCCC2	-12	-309	-42	-119	-230	-15	-86	-258
Cn1c(C(=O)NCc2ccccc2)cc2oc3ccccc3c21	-40	i	-17	-29	-96	-8	.	-331
CN(c1ccc(C(=O)NCCSC(C)(C)C)cc1)S(C)(=O)=O	-75	-47	-58	-45	-59	-25	.	.
Cc1nn(Cc2c(Cl)cccc2Cl)c(C)c1NC(=O)c1cc(C(C)C)on1	1	-470	67	-19	-55	8	.	i
CCOc1ccc(OCc2cccc(C(=O)N3CCOCC3)c2)cc1	56	23	70	-146	53*	84*	30	.
O=C(CN(C1CCCCC1)S(=O)(=O)c1ccccc1)NCC1CCCO1 (stereo not drawn)	3	4	7	-26	12	-17	.	.
COc1ccc(Nc2nc3ccccc3nc2-n2nc(C)cc2C)cc1	-16	-8	4	3	-25	-5	.	.
NC(=O)c1c(NC(=O)c2ccccc2F)sc2c1CCCC2	-17	-194	-107	-102	-174	-5	-108	.
CC1Cc2ccccc2N1S(=O)(=O)c1cccc(C(=O)N2CCN(c3ncccn3)CC2)c1 (stereo not drawn)	17	i	3	9	-40	29	.	i
Cc1ccc(CN2C(=O)CCC2C(=O)NCCCN2CCOCC2)cc1 (stereo not drawn)	0	11	-15	7	-2	4	.	.
Nc1nc2c(-c3ccc(Br)cc3)nnn2c2ccccc12	-38	-258	-76	-86	-152	-57	-126	-249
Cc1ccc(-n2nc3ccc(NC(=O)C(C)C)cc3n2)cc1	.	-262	-110	-61	-167	-63	-141	-395
Cc1sc2ncnc(NC3CCN(Cc4ccccc4)CC3)c2c1C	-1	-12	88*	78*	53*	-7	43	.
Cc1cc(C(=O)CN2C(=O)C3CC=CCC3C2=O)c(C)n1-c1ccccc1 (stereo not drawn)	-37	-199	-110	-91	-174	-8	-61	.
CCCCc1ccc(-c2ccc(C)cc2O)nc1	-96	-317	-123	-91	-150	-5	-129	-253
O=C(NC1CCCCC1)N1CCN(c2ccc(Cl)cc2)CC1	-3	-14	37	12	-16	8	.	.
CCC(=O)NC1OC(CO)C(O)C(O)C1O (stereo not drawn)	3	13	-4	-2	-3	8	.	.
CC(C)(C)c1nc(SCC(=O)Nc2nc3c(s2)CCCC3)c2ccccc2n1	5	i	19	20	-31	34	.	i
Cc1nc(C)c(Oc2ccc(Cl)cc2Cl)c(=O)[nH]1	-6	-1	-4	6	-19	2	.	.
COc1cc(/C(C)=N\NC(N)=S)cc(OC)c1OC	2	40*	3	10	9	7	.	41*
SMILES	TRPM1 prom inh	697 NFkB inh	Shn3 inh set2	Gli-Sufu antag	Jurkat NFkB inh	LMP1 NFkB inh	Jurkat NFkB conf	697 NFkB conf
c1ccc2c(c1)CCN(c1nc3cc4c(cc3s1)OCCO4)C2	56	-382	34	18	-44	25	.	-358
CCOc1ccc2nc(-c3ccccc3)[nH]c2c1	-3	-298	-74	-103	-36	24	.	-272
Fc1cccc(-c2cc3nc4c(c(NCc5ccco5)n3n2)CCCC4)c1	-71	-326	-12	-57	-172	-52	-99	-361
COc1cc(OC)c(OC)cc1/C=C/c1cc(C(=O)O)c2ccccc2n1	2	13	6	-1	8	7	.	.
N#Cc1sc(=O)[nH]c1Cl	-1	42*	16	3	17	-5	.	13
CSc1ccc(C2NN=C(c3ccccc3)S2)cc1 (stereo not drawn)	29	-263	37	-47	-102	33	.	-279
N=c1c2c(-c3ccccc3)c(-c3ccccc3)n(Cc3ccccc3)c2ncn1CCCn1ccnc1	94*	37*	34	26	58*	-54	42	24*
Cn1c(C(=O)NCc2cccs2)cc2oc3ccccc3c21	-38	i	-55	3	-60	-9	.	i
Cc1cccc(NC(=O)CSc2nnc([C@@H](N)Cc3ccccc3)o2)c1C	-7	18	-28	3	-3	2	.	.
Clc1ccc(OCCN2CCN(c3ncnc4sccc34)CC2)cc1	32	100*	?	81*	67*	22	76*	96*
CCc1ccc(/C=N/NC(=O)c2cc(C3CC3)nc3ccc(Br)cc23)s1	28	-42	44	-6	56*	24	21	.
O=C(Cc1cccs1)Nc1nc2c(s1)CCCC2	-50	i	-9	-62	-152	-47	-60	i
Cc1[nH]c2ccccc2c1/C=N/NC(=O)c1cc(-c2ccncc2)nc2ccccc12	37	8	-8	-1	56*	-9	12	.
Cc1ccnc(NC(=O)c2cc3cc(F)ccc3s2)c1	-50	-172	-4	-134	-169	-27	-119	.
Cc1cc([N+](=O)[O-])nn1Cc1ccccc1F	10	51*	-24	-26	97*	6	62*	76*
C=CC[C@]12C=C(OC)C(=O)C(OC)=C1O[C@@H](c1ccc3c(c1)OCO3)[C@H]2C	11	11	16	-17	11	9	.	.
Cc1ccc(C(=O)Nc2ccc(Cl)cc2C)c(Cl)c1	-69	-90	-50	.	-153	-42	-103	.
NNc1nc(-c2ccccc2)nc2sc3c(c12)CCCC3	-17	-360	2	-18	-222	-8	-44	-321
COc1cccc(C(=O)Nc2ccc3c(C)cc(=O)oc3c2)c1	-20	-132	-48	-87	-178	-26	-111	.
COc1cc(C(=O)NNC(=O)c2ccc(F)cc2)ccc1OCC(=O)N1CCOCC1	3	2	-8	-4	-9	-2	.	.
CCCCc1ccc(-c2ccc(Br)cc2O)nc1	-46	-273	13	-103	-213	-46	-98	-169

Source: PubChem
